GPR151 ag: activators of human GPR151 | activation, % at 11.2 µM | 1% of 650,000 active | PathHunter beta-arrestin GPR151 cells, luminescence; in the data active = activation above about 4.9%;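 note: 0% = median of compound wells and 100% = cells with positive control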
TEAD-YAP inh: TEAD-YAP interaction inhibition; HEK-TIYL cells, TEAD-Gal4/YAP UAS-luciferase luminescence; inhibition, % at 9.12 µM; 1.4% of 640,000 active; AID 1259422; in the data active = inhibition above about 32%;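 note: 0% = median of test compound wells and 100% = reference inhibitor wells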
FBW7 act: activators of human E3 ligase FBW7 | Q969H0 | AlphaScreen FBW7–phospho-cyclin E peptide binding, activator screen | normalized activity (activation), % at 26.1 µM | 0.13% of 650,000 active; in the data active = normalized activity above about 1.9%;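 note: purified mutant Fbw7 with reduced substrate affinity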
MITF inh: inhibitors of human MITF; O75030; AlphaScreen MITF homodimerization, bead proximity signal; inhibition, % at 2.6 µM; 0.91% of 650,000 active; in the data active = inhibition above about 50%;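 note: 0% = vehicle wells with protein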
GPR151 conf act: confirmation of human GPR151 activators; shares compounds with GPR151 ag; GPR151 PathHunter beta-arrestin cells, luminescence, 90 min; % of EA-reagent control over plate median; activation, % at 11.2 µM; 6,700 tested, under 10 active; AID 1508609;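 active = mean percent activation across replicates above the confirmation screen cutoff of 4.91%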
GPR119 ag: counter-screen for GPR151 activators: effect on human GPR119. shares compounds with GPR151 ag. GPR119 PathHunter beta-arrestin cells, luminescence, 90 min; 0 = compound-well median, 100 = enzyme-acceptor control. activation, % at 11.2 µM. 0.3% of 6,700 active. AID 1508611;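 active = mean percent activation in the counterscreen above 29.09%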;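 note: counterscreen on off-target GPR119 to flag nonselective hits from the GPR151 activator screen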
Target sequence (Q8TDV5 whole entry, looked up): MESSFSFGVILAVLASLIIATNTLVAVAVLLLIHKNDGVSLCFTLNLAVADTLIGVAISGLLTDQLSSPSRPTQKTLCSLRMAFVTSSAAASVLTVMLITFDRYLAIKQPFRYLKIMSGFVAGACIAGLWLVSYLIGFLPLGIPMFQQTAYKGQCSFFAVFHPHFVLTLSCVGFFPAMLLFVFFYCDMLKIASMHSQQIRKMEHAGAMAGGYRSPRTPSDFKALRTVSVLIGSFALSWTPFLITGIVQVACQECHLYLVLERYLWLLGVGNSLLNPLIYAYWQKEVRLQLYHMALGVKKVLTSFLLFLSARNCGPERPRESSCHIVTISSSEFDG
* = called active by the depositor; . = no result shown. Most compounds without a hit are left out; they make up all but 3.5% or so of the library.

SMILES	GPR151 ag	TEAD-YAP inh	FBW7 act	MITF inh	GPR151 conf act	GPR119 ag
CCCn1cnc2cc(NCc3cc(OC)c(OC)c(OC)c3)ccc21	0	-14	0	-7	.	.
N#CC1=C(S)N(c2ccccc2)C(c2cccs2)NC1=O (centres undefined)	6.9*	-8	0	-8	0	7
CC(=O)c1ccc(Nc2nc3ccccc3n3c(C)nnc23)cc1	7.3*	12	0	3	1	0
CC(C)CN1CCNC(=O)C1CC(=O)NCc1scnc1-c1ccccc1 (centres undefined)	2	11	0	3	.	.
CCCC(=O)Nc1ccc(NC(=O)c2ccco2)nc1	-1	19	0	-5	.	.
COc1ccc(C(=O)Nc2ccc(-c3csc(C)n3)cc2)c(OC)c1	-1	-31	0	-10	.	.
COCCCNc1nc(-c2ccccc2F)nc2ccccc12	6.3*	11	0	-32	-1	-14
COc1ccccc1CN1C[C@@H]2C[C@@H](c3cccc(SC)c3)N3CCC[C@@]23C1=O	6.5*	-6	0	8	-1	-21
Cc1ccc(NC(=O)CN(c2ccc(I)cc2)S(C)(=O)=O)cc1	-2	-64	0	-19	.	.
CCOC(=O)c1ccc(NC(=O)CN2C(=O)C(CC)SC(CC)C2=O)cc1 (centres undefined)	6.4*	2	0	9	0	6
Cc1nc2c(C(=O)NCc3ccc(F)cc3)c[nH]n2c(=O)c1Cl	9.6*	-3	0	2	0	5
COCCn1c(SC)nnc1-c1ccc(OC)cc1	0	-1	0	6	.	.
O=C(COc1ccc(Cl)cc1)Nc1ccc2c(c1)C(=O)N(c1ccccc1)C2=O	11*	9	0	8	0	0
CN(C)c1ccc(C2OCC3(CO2)COC(c2ccc(N(C)C)cc2)OC3)cc1 (centres undefined)	1	-4	0	4	.	.
O=C1NC(=S)NC(=O)C1=Cc1cccc(OC(=O)c2ccc(Cl)cc2)c1	5.9*	-1	0	12	0	10
COc1cc(/C=C(\C#N)C(=O)Nc2ccc(Cl)cc2)cc([N+](=O)[O-])c1O	-1	8	1	23	.	.
Cc1ccccc1Nc1nc(N)nc(COC(=O)c2cc(=O)c3ccccc3o2)n1	8.0*	-10	0	2	-1	-1
COc1ccc2nc(N3CCC(C(=O)N4CCCC4)CC3)sc2c1	6.9*	-27	0	-7	0	1
CCOCCCNC(=O)c1cnn2c(C)c(Cc3ccccc3Br)c(C)nc12	6.0*	-4	0	19	0	-13
CC(NC(=O)CCl)c1ccc(F)cc1F (centres undefined)	5.2*	17	0	3	1	-1
CCN(CC)C(=O)C1CCCN(c2nc(Nc3cc(OC)c(OC)c(OC)c3)c3ncn(CCN4CCCC4=O)c3n2)C1 (centres undefined)	-1	7	0	9	.	.
CC1(CCc2ccccc2)NC(=O)NC1=O (centres undefined)	8.6*	4	0	19	1	12
CCN(CC)CCCNC(=O)c1cc([N+](=O)[O-])ccc1Cl	1	-2	0	14	.	.
CNS(=O)(=O)c1cccc(C(=O)OCC(=O)C(C)(C)C)c1	7.1*	-3	0	-2	0	8
CC(C)c1ccc(-c2csc(NC(=O)c3ccc(S(=O)(=O)N4CCCC4)cc3)n2)cc1	0	-10	0	5	.	.
SMILES	GPR151 ag	TEAD-YAP inh	FBW7 act	MITF inh	GPR151 conf act	GPR119 ag
Cc1oc(-c2cccc(Cl)c2)nc1COC(=O)c1nnn(-c2cccc(F)c2)c1C	6.0*	-1	0	-12	-1	-12
Cc1ccc2nc(/C(C#N)=C/c3cc([N+](=O)[O-])ccc3O)[nH]c2c1	0	-4	0	11	.	.
COc1cc(OC)c(-n2c(C)cc(/C=C3/C(=N)N4OC(C)=CC4=NC3=O)c2C)cc1Cl	0	7	0	-3	.	.
CSc1nnc2c(n1)OC(/C=C/c1ccccc1)Nc1ccc(Br)cc1-2 (centres undefined)	-1	0	0	-7	.	.
COc1ccc2c(c1)c(=O)oc1cc(OCC(=O)O)ccc12	1	2	0	4	.	.
Cc1nc(N2CCCCC2)c2c(C)c(C(=O)NCCC3=CCCCC3)sc2n1	2	1	0	0	.	.
Cc1ccnc(NC(=O)NC2CC(=O)N(c3ccccc3)C2)c1 (centres undefined)	6.1*	-3	0	-1	1	-8
O=c1cc(CN2CCN(c3cccc(Cl)c3)CC2)occ1OCc1ccccc1	6.8*	3	0	-1	0	-4
CCN(CC)CCOCCOc1cccc2ccccc12	1	2	0	1	.	.
CCOc1ccc(NC(=O)CCSCCC(=O)Nc2ccc(OCC)cc2)cc1	-2	-11	0	33	.	.
COC(=O)c1c(NC(=O)CSc2nnc(N)s2)sc(C)c1C	1	1	0	-2	.	.
O=C(C1CCCN(Cc2cccc(F)c2)C1)N1CCCCCC1 (centres undefined)	0	5	0	48	.	.
COCCn1c(=NC(=O)c2cccs2)sc2cc(S(C)(=O)=O)ccc21	-2	-6	0	-10	.	.
COc1ccc(-c2nc3ccc(C(=O)Nc4ccc(NC(C)=O)cc4)cc3s2)cc1	0	-37	0	12	.	.
COCCn1c(SCC(=O)N2CCCC2=O)nnc1-c1ccncc1	5.3*	12	0	9	-1	1
CN(C)C(=O)Cn1nc(C(=O)N2CCOCC2)cc1-c1cccs1	1	4	0	12	.	.
O=C(NCc1cccs1)C1(c2ccccc2)CC1	8.6*	2	0	5	0	3
CCCCOc1ccc(/C=C2\C(=O)ON=C2c2ccc(Cl)cc2)cc1	-1	9	0	24	.	.
COc1ccc(C2=N/C(=C/c3cccc(OC)c3OC)C(=O)O2)cc1Br	5.0*	-2	0	8	-1	1
CCCC1(C(=O)OC)NC(c2ccc(O)cc2)C2C(=O)N(CC)C(=O)C21 (centres undefined)	0	3	0	20	.	.
CCN(CC)C(=O)C1CCCN(c2nc(Nc3cc(OC)c(OC)c(OC)c3)nc(N(CC)CC)n2)C1 (centres undefined)	14*	-7	0	-2	0	-3
COc1cc(C2C(C#N)=C(N)Oc3n[nH]c(-c4cccc([N+](=O)[O-])c4)c32)cc(OC)c1O (centres undefined)	6.0*	10	0	1	-1	8
COc1ccccc1-c1nc2s/c(=C/c3cccc(OC(C)=O)c3)c(=O)n2n1	-2	-14	0	-2	.	.
O=C(c1ccccc1[N+](=O)[O-])N1CCN(c2nc(-c3ccccc3)cs2)CC1	1	-19	0	11	.	.
Cc1ccc2c(c1)CC(C)N2S(=O)(=O)c1nnc(NC(=O)c2ccccc2F)s1 (centres undefined)	8.5*	3	0	11	-1	-10
CC1(C)C(=O)NC2CCCCC2N1C(=O)CCl (centres undefined)	5.3*	9	1	10	0	-2
Cc1nc(SCC(=O)NNC(=O)c2cccs2)n[nH]1	5.8*	0	1	10	0	1
O=C(NCc1cccs1)NC1CC(=O)N(c2cccc(F)c2)C1 (centres undefined)	5.0*	11	0	-3	1	6

Assay outcomes: PubChem BioAssay, The Scripps Research Institute Molecular Screening Center
